Laboratory results taken from PubChem BioAssay (NCI).
About 79,000 compounds went through this panel and 15% of them were active in at least one assay; those are over-represented in the sample as a whole. Calls of active or inactive are those of the source. Rule as the data show it: active = growth inhibition above about 70%; inactive = the rest.

How the values were obtained:
[1] = NCI Yeast Anticancer Drug Screen. Data for the rad52 strain (AID 147);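 also: 0% = growth of vehicle-treated control cultures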; details: S. cerevisiae rad52 mutant growth inhibition, active compounds read high
How it was run: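 Genetically altered yeast (DNA damage repair defect) treated with compound; inhibition calculated relative to vehicle.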

[2] = NCI Yeast Anticancer Drug Screen. Data for the wt1 strain (AID 149);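 also: 0% = growth of vehicle-treated wt1 cultures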; details: S. cerevisiae wt1 strain (SPY 50644) growth inhibition, active compounds read high
How it was run: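 Measured: growth of wt1 yeast under compound versus vehicle treatment, reported as inhibition.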

[3] = NCI Yeast Anticancer Drug Screen. Data for the rad50EPP+ strain (AID 151);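 also: 0% = growth of vehicle-treated control cultures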; details: S. cerevisiae rad50 mutant strain, active compounds read high
How it was run: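 Strain rad50EPP+; compound exposure; % growth inhibition vs vehicle.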

[4] = NCI Yeast Anticancer Drug Screen. Data for the rad50 strain (AID 155);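 also: 0% = growth of vehicle-only cultures of the same strain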; details: S. cerevisiae rad50 strain growth inhibition, active compounds read high
How it was run: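 Growth of the mutant yeast was measured after compound exposure and referenced to vehicle-treated cultures.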

[5] = NCI Yeast Anticancer Drug Screen. Data for the mec2-1 strain (AID 157); details: S. cerevisiae mec2-1 strain, active compounds read high
How it was run: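 Cells of the genetically defined mec2-1 yeast strain are incubated with test compound. Inhibition of growth is calculated against vehicle-treated controls.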

[6] = NCI Yeast Anticancer Drug Screen. Data for the rad14 strain (AID 159);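 also: 0% = growth of vehicle-treated control cultures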; details: S. cerevisiae rad14 strain growth inhibition, active compounds read high
How it was run: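 Here, inhibition of yeast growth was measured after compound exposure, using a strain with a genetic defect in DNA damage repair and vehicle-treated cultures as the reference.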

[7] = NCI Yeast Anticancer Drug Screen. Data for the sgs1 mgt1 strain (AID 161);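 also: 0% = growth of cultures given vehicle only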; details: S. cerevisiae sgs1 mgt1 strain, active compounds read high
How it was run: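 Read-out: growth inhibition vs vehicle controls. Cells: mutant yeast strain deficient in DNA damage repair.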

[8] = NCI Yeast Anticancer Drug Screen. Data for the CLN2oe strain (AID 163);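 also: 0% = growth of vehicle-only control cultures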; details: S. cerevisiae CLN2oe strain, active compounds read high
How it was run: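 Strain altered in cell-cycle control, incubated with compound; growth compared to solvent-treated controls.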

[9] = NCI Yeast Anticancer Drug Screen. Data for the cln2 rad14 strain (AID 165);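 also: 0% = growth equal to vehicle treated cultures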; details: S. cerevisiae cln2 rad14 strain, active compounds read high
How it was run: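 The screen exposed genetically defined yeast (cln2 rad14) to test compounds and scored growth inhibition relative to vehicle-treated controls.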

[10] = NCI Yeast Anticancer Drug Screen. Data for the bub3 strain (AID 167); details: S. cerevisiae bub3 mutant strain, active compounds read high
How it was run: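 Whole-cell yeast assay. The mutant strain was incubated with compounds, and growth inhibition was determined by comparison with vehicle-treated cells.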

[11] = NCI Yeast Anticancer Drug Screen. Data for the wt2 strain (AID 169);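 also: 0% = growth of vehicle-treated yeast cultures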; details: S. cerevisiae wt2 strain growth inhibition, active compounds read high
How it was run: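 Steps: yeast strain treated with compound; growth recorded; inhibition calculated relative to cultures given vehicle alone.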

[12] = NCI Yeast Anticancer Drug Screen. Data for the mlh1 strain (AID 171);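 also: 0% = growth of vehicle-treated control cultures of the same strain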; details: S. cerevisiae mlh1 strain growth inhibition, active compounds read high
How it was run: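 Yeast screen: mutant strain plus compound, growth scored against vehicle control wells.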

[13] = NCI Yeast Anticancer Drug Screen. Data for the sgs1 strain (AID 173);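 also: 0% = growth of vehicle-only control cultures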; details: S. cerevisiae sgs1 mutant, active compounds read high
How it was run: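 Inhibition of yeast growth served as the measure. The mutant strain was treated with each compound, and growth was normalised to cultures receiving vehicle alone.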

[14] = NCI Yeast Anticancer Drug Screen. Data for the mlh1 rad18 strain (AID 175); details: S. cerevisiae mlh1 rad18 strain growth inhibition, active compounds read high
How it was run: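 Compound-treated yeast growth, normalised to vehicle controls. Strain bears defined DNA repair mutations.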

[15] = NCI Yeast Anticancer Drug Screen. Data for the rad18 strain (AID 177); details: S. cerevisiae rad18 mutant growth inhibition, active compounds read high
How it was run: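 Inhibition values reflect reduced yeast growth compared with vehicle-treated controls, using a strain engineered with a DNA damage repair defect.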

[16] = at 5.0 µM (retest, dose inferred, filed as 0.5)
[17] = at 50.0 µM (retest, dose inferred, filed as 5.0)

Measured: growth inhibition

Oc1cccc2cc(Cl)cnc12
active: [1]; at 33.0 µM 96% | [1]; at 100.0 µM 97% | [2]; at 33.0 µM 96% | [2]; at 100.0 µM 98% | [3]; at 11.0 µM 94% | [3]; at 33.0 µM 98% | [3]; at 100.0 µM 97% | [4]; at 33.0 µM 96% | [4]; at 50.0 µM 90.7% | [4]; at 100.0 µM 97% | [5]; at 33.0 µM 97% | [5]; at 50.0 µM 92.8% | [5]; at 100.0 µM 98% | [6]; at 33.0 µM 97% | [6]; at 100.0 µM 98% | [7]; [17] 99% | [7]; at 50.0 µM 91.7% | [8]; at 33.0 µM 95% | [8]; at 100.0 µM 94% | [9]; [17] 98% | [9]; at 50.0 µM 88.7% | [10]; at 33.0 µM 96% | [10]; [17] 99% | [10]; at 50.0 µM 91.8% | [10]; at 100.0 µM 97% | [11]; at 33.0 µM 96% | [11]; at 100.0 µM 98% | [12]; at 33.0 µM 96% | [12]; at 100.0 µM 97% | [13]; at 33.0 µM 97% | [13]; at 100.0 µM 98% | [14]; at 50.0 µM 91.2% | [15]; at 33.0 µM 96% | [15]; at 100.0 µM 97%
inactive: [1]; at 1.2 µM -5% | [1]; at 3.7 µM 5% | [1]; at 11.0 µM 49% | [2]; at 1.2 µM -28% | [2]; at 3.7 µM -39% | [2]; at 11.0 µM 20% | [3]; at 1.2 µM -11% | [3]; at 3.7 µM -2% | [4]; at 1.2 µM -29% | [4]; at 3.7 µM -13% | [4]; [16] 37% | [4]; at 11.0 µM 37% | [4]; [17] 65% | [5]; at 1.2 µM -56% | [5]; at 3.7 µM -56% | [5]; [16] 38% | [5]; at 11.0 µM 6% | [5]; [17] 69% | [6]; at 1.2 µM -27% | [6]; at 3.7 µM -13% | [6]; at 11.0 µM 28% | [7]; [16] -13% | [8]; at 1.2 µM 5% | [8]; at 3.7 µM 8% | [8]; at 11.0 µM 45% | [9]; [16] 49% | [10]; at 1.2 µM -21% | [10]; at 3.7 µM -8% | [10]; [16] 55% | [10]; at 11.0 µM 20% | [11]; at 1.2 µM -31% | [11]; at 3.7 µM -26% | [11]; at 11.0 µM 1% | [12]; at 1.2 µM -22% | [12]; at 3.7 µM -42% | [12]; at 11.0 µM 3% | [13]; at 1.2 µM -47% | [13]; at 3.7 µM -43% | [13]; at 11.0 µM 46% | [14]; [16] 44% | [14]; [17] 50% | [15]; at 1.2 µM -11% | [15]; at 3.7 µM -4% | [15]; at 11.0 µM 60%
